Pf Dd2 growth = blocks in vitro growth of P. falciparum Dd2. P. falciparum Dd2 growth, SYBR Green, 72 h. Potency, µM (top dose mostly 28.9 µM), for inactives: at the highest dose activity, negative = inhibition, usual class: inhibitors. 120,000 tested, 4.3% active; active = well fitted inhibition curve with a large enough effect;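 note: plate controls were DMSO vehicle for no effect and reference drug for full effect; nearly all actives have a fitted effect of over 65% in size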
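Readout: SYBR Green fluorescence, 485 nm excitation, 535 nm emission, after ~16 h lysis at 37C. Before that, Dd2-infected red cells (2.5% hematocrit) grew 72 h with compound, 29 uM top final concentration.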
Active calls of the source: *; i = inactive; [ ] = remark or other dose. The sample as a whole holds a higher share of hits than the screen did. Potency is the fitted concentration of half-maximal effect.

SMILES	Pf Dd2 growth
CSc1cccc(NC(=O)NC[C@H]2C[C@@H]3CCN2C[C@@H]3CN2CCSCC2)c1	10µM*
O=C1NC2(Cc3ccccc31)CN(CC1CCOCC1)C2	i
O=C1NC(=NC2CCCCC2)C2(CCCN(Cc3ccsc3)C2)N1c1cc(F)cc(F)c1 (stereo not drawn)	7.9µM*
O=C(O)c1ccc(CC2CCN(Cc3ccncc3)C2)cc1 (stereo not drawn)	-4%
COc1ccc(CN2CCN3C(=O)N(Cc4ccc(OC)cc4)C[C@H]3C2)cc1	-6%[44.1 µM]
COc1ccc(C)cc1NC(=O)c1ccc2c(SCC(=O)O)c3c(nc2c1)CCCC3	-29%
CC(=O)Nc1cccc(-c2cnc3n[nH]c(-c4ccc(F)cc4C)c3n2)c1	-12%[44.1 µM]
CCCN(CC1CCOC1)C(=O)Nc1ccccc1OC (stereo not drawn)	47%[5.79 µM]
Cc1onc(-c2cnn(C)c2NCc2ccc(C#N)cc2)c1C(=O)NCc1ccccc1	-23%[44.1 µM]
O=C(NC1CCC(n2cnnc2)CC1)c1ccc(Cn2cnnn2)cc1 (stereo not drawn)	22%
CN1CCOc2c(C(=O)NCCC(N)=O)cc(-c3ccccc3F)cc21	-8%[44.1 µM]
CN(C)c1cccc(-c2ncc3c(n2)OCCN(c2ccccc2)C3=O)c1	-15%[44.1 µM]
O=C(c1cccc(OC(F)(F)F)c1)N1CC2CC(C1)[C@H]1CCCC(=O)N1C2 (stereo partly drawn)	0%
CN1CCCCCCN(C(=O)c2ccco2)[C@H]2CCC[C@H]2C1=O	-16%
C=CCN(C)C(=O)C[C@@H]1c2nc(NC(=O)c3ccco3)sc2C[C@@H]2[C@](C)(CO)[C@H](O)CC[C@]21C	i
CNC(=O)[C@@H]1C[C@@H](O)CN1C1CCN(C(=O)c2ccc3ccccc3n2)CC1	20%
CCC(CC)c1cc([C@H]2CN3CC[C@H]2C[C@@H]3CNC2CCN(C(C)=O)CC2)nc(-c2ccncc2)n1	4.5µM*
Fc1ccc(F)c(CN2CCC(Oc3ccccc3-c3nc(C4CCOCC4)no3)C2)c1 (stereo not drawn)	4.5µM*
COc1ccc(C2(C(=O)N3CCC4(CC3)CC(N(C(C)=O)C3CC3)CCO4)CC2)cc1 (stereo not drawn)	i
O=C(NC1CCN(c2cc(C(F)(F)F)ncn2)CC1)c1cccs1	-26%
COCCc1nn2c(=O)cc(COC(=O)c3ccc(Br)cc3)nc2s1	-14%
O=C(Nc1ccc(-c2cccc(F)c2)cc1)C1CCCN(C(=O)c2ccncc2)C1 (stereo not drawn)	7.1µM*
O=C(c1ccoc1)N1CCC(Oc2ccccc2-c2nc(C3CCOCC3)no2)C1 (stereo not drawn)	i
O=C(NCc1ccc(OC(F)(F)F)cc1)N1CCCC(Cn2cnc3cccnc32)C1 (stereo not drawn)	7.1µM*
COCC(=O)N1CC2(Cc3ccccc3N(C(C)=O)C2)C1	10%[44.1 µM]
SMILES	Pf Dd2 growth
O=C(NC1CCN(Cc2ccccc2)CC1)C1CCCN(c2cnn(Cc3ccccc3)c(=O)c2)C1 (stereo not drawn)	-27%
CCCCc1cc(C[C@@H]2C[C@H](NC(=O)C(C)(C)C)C2(C)C)no1	i
CCc1ccc(NC(=O)C2CCN(S(=O)(=O)c3c(C)noc3/C=C/c3cccs3)CC2)cc1	13µM*
O=C(Cc1ccccc1Cl)NCc1nnc2ccc(-c3ccccc3)nn12	-16%
O=C(NC1CCCC1)c1ccc(CSc2nc3cccnc3n2Cc2ccc(F)cc2)cc1	28%
COCCN1C(=O)c2ccccc2C(C(=O)NCCc2ccc(Cl)cc2)C12CCCC2 (stereo not drawn)	-20%
CN(C)c1nc(-c2ccccc2)nc2c1CCN(C(=O)[C@@H](O)c1ccccc1)C2	-18%
CN(Cc1ccccc1)C[C@H]1CN2CC[C@H]1C[C@@H]2CNC(=S)Nc1ccc(N(C)C)cc1	i
COCC(=O)N[C@H]1C[C@H]2C(=O)Nc3ccc(/C=C/c4ccccc4)cc3C(=O)N2C1	-11%[44.1 µM]
c1ccc(O[C@H]2COCCN(c3nc4ccccc4s3)C2)nc1	-5%[44.1 µM]
CCC(=O)N1CCCN(S(=O)(=O)c2ccccc2)CCC(=O)NCC1	10%
Cn1cnc(C(=O)N2CCCN(S(=O)(=O)c3ccccc3)CCC(=O)NCC2)c1	-6%
Cc1oc(-c2ccccc2Cl)nc1CN1C(=O)CN=C(c2ccccc2)c2cc(Cl)ccc21	-12%
Cn1c(CNC(=O)C23CCCC=C2N(C2CCCC2)C(=O)CC3)nc2ccccc21 (stereo not drawn)	-1%
CC(=O)NC1(C)CCN(Cc2ccccc2-c2ccccc2Oc2ccccc2)C1 (stereo not drawn)	5µM*
CCN1CCN(CCCNC(=O)CCC[C@H]2NC[C@@H]3C[C@H]2CN(Cc2ccccc2)C3)CC1	11%
COc1ccc([C@@H]2CN(C(=O)Nc3ccc(C)cc3)[C@@H]3C4CCN(CC4)[C@@H]32)cc1	-10%
CC(C)(CC(=O)O)CC(=O)N[C@H]1C[C@H]2C(=O)Nc3ccc(/C=C/c4ccccc4)cc3C(=O)N2C1	26%
O=C(NCc1cccc(F)c1)N1CCCC(Cn2cnc3cccnc32)C1 (stereo not drawn)	-14%
Cc1ccc(C(=O)c2oc3ccccc3c2NC(=O)COc2ccc(Cl)c(C)c2)cc1	36%
O=C(CCC1CCN(C(=O)c2ccccc2)CC1)Nc1ccc(F)cc1	i
O=C1[C@@H]2C[C@@H](O)CN2C2(CN(C3CCOCC3)C2)C(=O)N1Cc1ccccc1Cl	i
O=C(CC1CCCN(c2cnn(CC3CC3)c(=O)c2)C1)NCC1CC1 (stereo not drawn)	i
COc1cc(C(=O)N2CCC(c3n[nH]c(=O)n3-c3ccccc3)CC2)cc(OC)c1OC	i
CNC(=O)[C@@H]1C[C@H](Oc2ccccc2)CN1S(=O)(=O)Cc1ccccc1	0%
SMILES	Pf Dd2 growth
Cc1ccc(Cl)cc1NC(=O)c1cnn2c(C(F)F)cc(-c3ccccc3)nc12	14%
COCC(=O)NC[C@H]1CCN(Cc2cccn2C)C[C@H]1N(C)C	i
O=C(NC1CC1)C1CC(=O)N(c2n[nH]c3ccccc23)C1 (stereo not drawn)	0%
COc1ccc(CNC(=O)C2CCN(c3nnc(C)c4c(C)n(-c5ccc(C)cc5)nc34)CC2)cc1	7.9µM*
CCc1ccc(C(=O)NCCn2ccn3nc(-c4ccc(F)cc4)cc3c2=O)cc1	4µM*
Cc1cccc(C)c1NC(=O)CN1C(=O)C(c2ccccc2)=NC12CCCCC2	i
CCC(Sc1nc2ccccc2c2nc(CCn3cncc3C)nn12)C(=O)Nc1cccc(OC)c1 (stereo not drawn)	7.1µM*
CCCNC(=O)CN1C(=O)COc2ccc(S(=O)(=O)N3CCC(C)CC3)cc21	-21%
COc1ccc(C(=O)N[C@H]2C[C@@H](Cc3cc(-c4ccccc4)on3)C2(C)C)cc1	4.5µM*
O=C([C@@H]1C[C@H](F)CN1S(=O)(=O)Cc1cccc(Cl)c1)N1CCCCC1	i
O=C(N[C@H]1CCN2C(=O)[C@@H](Cc3ccccc3)NC(=O)[C@H]12)c1cnccn1	-4%[44.1 µM]
c1cncc(CN2CCOC[C@H]3CCNC[C@H]32)c1	28%
COc1cccc2cc(-c3nc(-c4ccc(C)cc4)c(C)s3)c(=O)oc12	75%
Cc1cnc(CCNC(=O)c2n[nH]c(=O)c3ccccc23)n1C1CCC1	-9%
O=C1c2cnc(-c3cncnc3)nc2OCCN1c1cccc(C(F)(F)F)c1	i
CCC1(CO)CCCN(C(=O)CCc2ccc3c(c2)OCO3)C1 (stereo not drawn)	-12%
Cc1noc(C)c1CN1CCN(C(=O)C2CCCN2)CC1 (stereo not drawn)	24%

Compound activity as filed in PubChem.
